FLuc modulator: firefly luciferase modulation, counter-screen for miR-21 project | 360,000 compounds, 6.9% hits | Potency, µM (titrated, usually from 57.5 µM), without a hit: top-dose activity change, negative = inhibition, actives largely listed as inhibitors | purified FLuc, Km substrates, luminescence inhibition;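 further: plate controls were vehicle for no effect and reference inhibitor for full effect; nearly all actives have a fitted effect of over 55% in size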
Target sequence (P08659 whole entry, looked up): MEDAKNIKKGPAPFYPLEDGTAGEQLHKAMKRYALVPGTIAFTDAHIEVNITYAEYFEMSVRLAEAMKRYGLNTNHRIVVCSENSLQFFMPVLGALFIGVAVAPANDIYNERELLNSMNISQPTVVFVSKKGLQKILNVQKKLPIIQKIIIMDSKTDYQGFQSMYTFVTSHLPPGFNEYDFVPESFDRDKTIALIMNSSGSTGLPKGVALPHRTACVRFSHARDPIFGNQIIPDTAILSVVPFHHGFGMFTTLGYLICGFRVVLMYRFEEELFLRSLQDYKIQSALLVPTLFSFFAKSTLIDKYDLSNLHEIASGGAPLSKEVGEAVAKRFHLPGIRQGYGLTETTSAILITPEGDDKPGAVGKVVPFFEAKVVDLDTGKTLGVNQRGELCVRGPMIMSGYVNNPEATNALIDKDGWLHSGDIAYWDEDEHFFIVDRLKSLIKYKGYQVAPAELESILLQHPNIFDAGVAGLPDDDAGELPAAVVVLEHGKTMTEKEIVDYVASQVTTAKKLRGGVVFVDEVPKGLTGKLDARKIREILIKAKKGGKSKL
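Purified P. pyralis luciferase (10nM final) with 10uM D-luciferin and 10uM ATP (Km levels) in 50mM Tris acetate pH 7.5, 10mM Mg acetate, 0.01% Tween-20, 0.05% BSA; qHTS 6-point titration, ~60 µM downward; luminescence read.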
uPA surface inh: inhibitors of cell surface uPA generation; cell surface uPA generation assay, qHTS; Potency, µM (top dose mostly 38.3 µM), inactives show at the highest dose activity change, negative = inhibition, hits mostly inhibitors; 330,000 compounds, 0.31% hits; active means well fitted inhibition curve with a large enough effect; inconclusive means small, poorly fitted or top-dose-only effect; inactive means no such curve, though single readings can be large or run the other way; tested in mouse RAW 264.7 cells; further: on the % scale 0 is the no-effect control and ±100 the full control effect; nearly all actives have a fitted effect of over 55% in size
ELG1 genotox: induces genotoxicity in HEK293T cells with luciferase-tagged ELG1 | HEK293T ELG1-luciferase reporter, luminescence, 16 h | Potency, µM (top dose mostly 46 µM), without a hit: top-dose activity change, positive = activation, hits mostly activators | 330,000 compounds, 1.3% hits | AID 504466; further: % of control where 0% means no effect; nearly all actives have a fitted effect of over 60% in size
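HEK293T cells expressing luciferase-tagged ELG1 were treated with compound or DMSO for 16 hr at 37°C. Luciferase activity was then read after 30 min with ONE-Glo at room temperature; rising signal flags genetic stress.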
SMN2 splice enh: enhancers of SMN2 splice variant expression; HEK293 SMN2-luciferase splicing reporter, luminescence, 30-36 h; Potency, µM (titrated, usually from 46.1 µM), for the others: top-dose activity change, positive = activation, actives largely listed as activators; 210,000 compounds, 2.8% hits; AID 1458; further: % of control where 0% means no effect; nearly all actives have a fitted effect of over 55% in size
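HEK293 cells carry an SMN2 minigene-luciferase reporter in which exon 7 inclusion puts luciferase in frame. Cells were seeded at 2000 cells/well, attached for 10-12 hours, then exposed to compounds for 30-36 hours at 37C before ONE-Glo luminescence.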
Rab9 prom act: activates the Rab9 promoter; Huh7 Rab9 promoter-luciferase reporter, luminescence, 24 h; Potency, µM (titrated, usually from 9.22 µM), inactives show top-dose activation, negative = inhibition, actives largely listed as activators; 320,000 compounds, 2.8% hits; further: % of control where 0% means no effect; nearly all actives have a fitted effect of over 60% in size
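Steps: seed 1500 Huh7 Rab9-luc cells per well, rest 2 h at 37 °C; add compound in DMSO; incubate 24 h; add luciferase reagent, 10 min ambient; read luminescence.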
NPC1 prom act: NPC1 promoter activation; AID 485313; Potency, µM (doses to about 9.22 µM), for inactives: at the top dose activation, actives largely listed as activators; Huh7 NPC1 promoter luciferase reporter, 24 h; 320,000 compounds, 2.4% hits; further: % of control where 0% means no effect; nearly all actives have a fitted effect of over 60% in size
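Luminescence read-out of NPC1 promoter-driven luciferase in stably transfected Huh7 cells; compounds delivered in DMSO and left 24 h at 37C, 5% CO2, qHTS titration format.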
* = called active by the depositor; ? = inconclusive; · = no result shown; [ ] = another dose, or the depositor's remark. Hits are enriched below; roughly 7.3% of the tested compounds scored in any of these assays. Unless noted, the call rests on the fitted dose curve; in most records, active means well fitted curve in the direction sought with a large enough effect; inconclusive means small, poorly fitted or top-dose-only effect, or another doubt; inactive means no such curve, though single readings can be large; an effect the other way counts as inactive or inconclusive. Potency means the concentration at half of the fitted maximal effect.

SMILES | FLuc modulator | uPA surface inh | ELG1 genotox | SMN2 splice enh | Rab9 prom act | NPC1 prom act
Cc1ccc(/C=N/NC(=O)CNC(=O)c2cccs2)cc1 | 15.1µM* | 1.0% | ? | · | 28.5% | 1.5%
C=CCn1c(=O)/c(=C/c2ccc(F)cc2)s/c1=C(\C#N)c1nnc2n1CCCCC2 | 0.7% | -15.8% | -4.8% | · | 2.0% | 1.5%
CCn1c(/C=C/c2ccccc2[N+](=O)[O-])nc2ccccc2c1=O | ? | -5.8% | 2.8% | -20.4% | 2.0% | -3.1%
Cc1ccc(Cl)c(Cn2cnc3c(cnn3C(C)(C)C)c2=O)c1F | ? | 10.4% | -1.4% | · | -4.4% | -3.8%
O=C(CSC(=S)N1CCSCC1)c1ccc(Cl)cc1 | 3.01µM* | -0.8% | ? | 15.8µM* | 1.58µM* | 3.16µM*
O=C(N/N=C/c1ccccc1OCc1ccccc1Cl)c1cccnc1 | 23.9µM* | -5.6% | 4.7% | -20.8% | -4.5% | 0.2%
O=C(c1cnn(C(=O)c2ccccc2)c1)c1ccccc1O | -19.9% | 7.5% | -2.8% | 6.4% | 3.4% | 0.5%
CN(C)c1ccc(N=Nc2ccc(C(=O)O)cc2)cc1 | 0.239µM* | -5.5% | -6.5% | · | 0.0002µM* | 0.0126µM*
COc1ccc(C(=O)/C=C(\N)C(F)(F)F)c(O)c1 | 10.7µM* | · | -1.4% | 1.8% | -7.2% | 0.4%
Cc1cc(/C=N\NC(=O)COc2cccc3cccnc23)c(C)n1-c1ccccc1 | 1.35µM* | -6.6% | 0.7% | · | -6.0% | -0.9%
O=C(NCCSc1c(-c2ccc(Br)cc2)[nH]c2ccccc12)c1ccc(S(=O)(=O)N2CCOCC2)cc1 | 0.3% | · | · | -12.3% | · | ·
O=C(Nc1ccc2oc(=O)c(C(=O)O)cc2c1)Oc1ccccc1 | · | 4.3% | · | -13.7%[9.22 µM] | · | ·
CCCCC(=O)Nc1cccc(NC(=O)c2ccc3c(c2)OCO3)c1 | 19µM* | · | 0.3% | ? | 2.0% | 2.6%
Cc1ccc(-c2noc(CN(C3CCCCC3)S(=O)(=O)c3ccc(C)cc3)n2)cc1 | -1.8% | · | · | -8.9% | · | ·
O=C(Nc1ccc(N2CCN(C(=O)c3ccco3)CC2)cc1)c1ccccc1Br | 0.6% | -0.2% | -17.3% | · | 1.2% | 7.0%
Cc1nn(C)c(C)c1NS(=O)(=O)c1cccc(Br)c1 | -0.4% | 0.8% | -2.3% | · | 2.0% | -2.9%
COc1cc(CCC(=O)NCc2ccc3c(c2)CCN3C(=O)c2ccc(F)cc2)cc(OC)c1OC | 6.8% | · | · | · | · | ·
Cc1cc2nc(-c3ccc(OCc4ccccc4C)cc3)cc(C(F)(F)F)n2n1 | -1.8% | · | · | 1.4% | · | ·
CCn1c(SCC(=O)O)nnc1-c1ccccc1OC | 13.5µM* | 3.7% | 23.1µM* | · | 3.16µM* | 4.47µM*
N#Cc1cccc(NC(=O)Cn2nc(Cc3ccncc3)c3ccccc3c2=O)c1 | -6.0% | · | · | 6.8% | · | ·
CN(C)CCNc1ncnc2c1cnn2-c1ccc(Cl)cc1 | 7.57µM* | ? | 20.6µM* | 26.1% | ? | 15.7%
Cc1ccc(NC(=O)c2cc3ccccc3o2)cc1Cl | 3.38µM* | -2.9% | ? | · | 3.16µM* | 3.98µM*
C/C(=N\Nc1ccccc1C(=O)O)c1ccncc1 | 10.7µM* | 4.8% | 3.26µM* | · | 3.16µM* | 2.24µM*
O=C1CC(C(=O)O)S/C(=N\N=C\c2ccc(Br)cc2)N1 (centres undefined) | 16.9µM* | -1.7% | -0.1% | · | -0.1% | -0.9%
COc1cccc(/C=N/NC(=O)C(=O)N2CCCC2)c1O | 15.1µM* | -27.1% | ? | -47.9% | 11.0% | 7.1%
SMILES | FLuc modulator | uPA surface inh | ELG1 genotox | SMN2 splice enh | Rab9 prom act | NPC1 prom act
Cc1ccc(Cl)cc1NC(=O)CCCn1c(=O)c2cccn2c2ccccc21 | 12µM* | · | · | · | · | ·
COc1ccc(C(=O)COC(=O)CNC(=O)C2CCCCC2)c(OC)c1 | ? | 2.1% | 3.7% | -18.7% | -0.8% | 7.2%
COc1ccc(C(=O)Cc2nnc(C)s2)cc1 | 19µM* | 0.2% | ? | ? | ? | ?
O=C(NCc1ccc(Cl)cc1)C1CCCN(c2ncnc3onc(-c4ccc(F)cc4)c23)C1 (centres undefined) | -10.6% | · | · | · | · | ·
Cc1cccc(-c2nc(C#N)c(N3CCC(C)CC3)o2)c1 | -1.7% | 5.7% | -0.2% | · | -3.3% | -0.7%
O=C(CCCN1C(=O)/C(=C\c2ccco2)SC1=S)Nc1ccc2ccccc2c1 | -0.7% | 4.6% | 0.0% | 264.6% | 0.0% | 4.0%
Cc1cc(Cl)ccc1NC(=O)c1cccc(NC(=O)N2CCSc3ncccc32)c1 | -1.6% | · | · | · | · | ·
C/C(=N\NC(=O)c1c(Cl)c(C)nn1C)c1cccc(NC(=O)COc2ccccc2)c1 | -0.7% | -7.1% | -8.2% | · | 9.8% | 10.0%
O=C(Nc1nccs1)c1ccc(Br)s1 | 15.1µM* | -24.0% | ? | · | 3.98µM* | ?
Cn1cccc1C(=O)OCC(=O)c1c[nH]c2ccccc12 | · | -3.7% | ? | · | · | ·
CCCCN1C=CC(=C2C(=O)c3ccccc3C2=O)C=C1 | 0.135µM* | -19.7% | ? | -66.8% | 0.0316µM* | ?
Cc1c(Cl)cccc1NC(=O)c1cc(-c2cccc(Cl)c2)on1 | -5.2% | · | · | -3.0% | · | ·
CCC(=O)Nc1cccc(-c2nnc(SCC(=O)NCc3ccco3)n2C)c1 | -2.1% | 0.1% | -0.5% | 2.0% | -1.8% | -2.3%
CCOc1ccccc1NC(=O)C(C)Sc1nc2c(c(=O)[nH]1)CCCC2 (centres undefined) | -1.7% | · | · | · | · | ·
CCn1c(O)c(C=NC2CCCC(C)C2C)sc1=S (centres undefined) | 15.1µM* | -6.9% | ? | · | ? | ?
COc1ccc(C(=O)Nc2cccc(C(=O)O)c2)cc1S(=O)(=O)N1CCCC1 | 10.7µM* | 2.7% | -1.0% | · | ? | ?
CCOC(=O)c1n[nH]c2ccccc12 | 2.4% | 3.5% | -0.2% | -4.6% | -3.3% | -3.5%
N#C/C(=C\c1ccc(O)c(O)c1)C(=O)c1ccc(O)c(O)c1 | ? | 3.98µM* | -12.7% | ? | -9.7%[46.1 µM] | -2.3%[46.1 µM]
CCCN(C(=O)c1ccco1)c1nnc(-c2cccc(C)c2)s1 | 16.9µM* | 12.1% | 8.1% | · | ? | 17.3%
O=C1C=C(Nc2ccccc2)C(=O)c2ccccc21 | 3.38µM* | ? | 7.1% | 12.6µM* | 1µM* | 1.78µM*
O=C(c1ccccc1)N1CCSC1=S | 2.0% | 0.6% | -2.2% | -4.9% | -1.3% | -3.3%
CCN(CC)S(=O)(=O)c1ccc(NC(=O)c2c(C)oc3ncnc(N4CCOCC4)c23)cc1 | -1.2% | · | · | · | · | ·
Cc1cc(C(=O)COC(=O)c2n[nH]c3ccccc23)c(C)n1C | 1.35µM* | -12.0% | 1.16µM* | 2.82µM* | 0.501µM* | 2.82µM*
CN(C)S(=O)(=O)c1ccc(NC(=O)/C=C/c2ccccc2Cl)cc1 | 21.3µM* | -5.1% | 1.4% | 9.3% | 7.8% | 4.1%
